Several values for one entry are separate records, joined by “and”; a condition that tells them apart may be missing. Equal values may be shown once. Inconclusive results are not listed. Activity calls are given as the source filed them. The call rests on the fitted dose curve.
Key:
[1] = Cytotoxicity counterscreen for inhibitors of SARS-CoV-2 cell entry (AID 1645845); further: nearly all actives have a fitted effect of over 50% in size
How it was run: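 Counterscreen run in the same HEK293-ACE2 line as the pseudotyped-particle entry assay, without particles. Viability after 48 h at 37 C was read as ATP luminescence, scaled between cell-containing and cell-free wells.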

[2] = Primary qHTS to identify inhibitors of SARS-CoV-2 cell entry (AID 1645846); conditions: activity change, negative = inhibition: at 57.1 µM (top of the series) unless noted; further: nearly all actives have a fitted effect of over 45% in size
How it was run: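 Using luciferase-reporting pseudoviruses carrying Wuhan-Hu-1 spike, the screen tracks entry into stably ACE2-expressing cells over 48 hr. Activity is expressed relative to spike particles versus particles lacking any fusion protein.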
Potency means the concentration at half of the fitted maximal effect.

Cc1cc(=O)oc2cc(O)ccc12
Potency [1]: inactive
Potency [2]: inactive
activity change, negative = inhibition [2]: -8.91%

CN(C)CCC(c1ccccc1)c1ccccn1 (centres undefined)
activity change, negative = inhibition [2]: -4.85%

COc1ccc2c(c1)c(CC(=O)O)c(C)n2C(=O)c1ccc(Cl)cc1
Potency [2]: inactive

CN1CCN(c2cc3c(cc2F)c(=O)c(C(=O)O)cn3-c2ccc(F)cc2)CC1
Potency [2]: inactive

CCC(=O)O[C@]1(C(=O)CCl)[C@@H](C)C[C@H]2[C@@H]3CCC4=CC(=O)C=C[C@]4(C)[C@@]3(F)[C@@H](O)C[C@@]21C
Potency [1]: inactive
Potency [2]: inactive
activity change, negative = inhibition [2]: -9.65%

CCC1NC(=O)c2cc(S(N)(=O)=O)c(Cl)cc2N1 (centres undefined)
activity change, negative = inhibition [2]: -25.9%

c1ccc([C@H]2CN3CCSC3=N2)cc1
Potency [1]: inactive
Potency [2]: inactive
activity change, negative = inhibition [2]: -16.1%

O=C(O)c1cccc(-c2noc(-c3ccccc3F)n2)c1
Potency [1]: 6.31 µM (active)
Potency [2]: inactive
activity change, negative = inhibition [2]: -78%

Cc1cc(C(C)(C)C)c(O)c(C)c1CC1=NCCN1
Potency [1]: inactive
Potency [2]: inactive
activity change, negative = inhibition [2]: -17.1%

N/C(=N\N=C\c1ccc(Cl)cc1)N/N=C/c1ccc(Cl)cc1
activity change, negative = inhibition [2]: -80.5%

CCOC(=O)C(C)(C)Oc1ccc(Cl)cc1
Potency [1]: inactive
Potency [2]: inactive
activity change, negative = inhibition [2]: -63%

O=S(=O)(c1cccc2cnccc12)N1CCCNCC1
Potency [1]: inactive
Potency [2]: inactive
activity change, negative = inhibition [2]: -0.418%

NC(=O)c1ncn([C@@H]2O[C@H](CO)[C@@H](O)[C@H]2O)c1N
Potency [1]: inactive
Potency [2]: inactive
activity change, negative = inhibition [2]: -18.5%

CN1CC(=O)N2[C@H](c3ccc4c(c3)OCO4)c3[nH]c4ccccc4c3C[C@@H]2C1=O
Potency [1]: inactive
Potency [2]: inactive
activity change, negative = inhibition [2]: -9.6%

CCN1CCN(c2cc(-c3ccc(F)cc3)c3c(n2)CCCCCC3)CC1
Potency [2]: inactive

CCOC(=O)[C@H](CCc1ccccc1)N[C@H]1CS[C@H](c2cccs2)CN(CC(=O)O)C1=O
Potency [1]: inactive
Potency [2]: inactive
activity change, negative = inhibition [2]: -4.69%

CN(C)c1ccc(C(=C2C=CC(=[N+](C)C)C=C2)c2ccc(N(C)C)cc2)cc1
Potency [2]: 2.24 µM (active) and 2.51 µM (active)

CCCN(CCC)C(=O)C(CCC(=O)O)NC(=O)c1ccccc1 (centres undefined)
Potency [1]: inactive
Potency [2]: inactive
activity change, negative = inhibition [2]: 2.74%

CC(=O)O[C@]1(C(C)=O)CC[C@H]2[C@@H]3C=C(Cl)C4=CC(=O)CC[C@]4(C)[C@H]3CC[C@@]21C
activity change, negative = inhibition [2]: -27.6%

CCCCNc1ccc(C(=O)OCCN(C)C)cc1
Potency [2]: inactive

Nc1ccc2cc3ccc(N)cc3nc2c1
Potency [2]: 7.94 µM (active)

CN(C)CCOC(c1ccccc1)c1ccccc1
activity change, negative = inhibition [2]: -13.9%

O[C@@H](COc1cccc2ncccc12)CN1CCN(C2c3ccccc3[C@@H]3[C@H](c4ccccc42)C3(F)F)CC1 (some centres undefined)
Potency [2]: 28.2 µM (active)

C[N+](C)(C)CCCCCCCCCC[N+](C)(C)C
activity change, negative = inhibition [2]: -5.17%

Oc1c(Cl)cc(Cl)cc1Sc1cc(Cl)cc(Cl)c1O
Potency [2]: 20 µM (active)

C[C@@H]1C[C@@H]([C@H](O)CC2CC(=O)NC(=O)C2)C(=O)[C@@H](C)C1
Potency [2]: 2.51 µM (active)

CC(COc1ccccc1)NC(C)C(O)c1ccc(O)cc1 (centres undefined)
Potency [2]: inactive

O=C(Nc1ccc([N+](=O)[O-])cc1Cl)c1cc(Cl)ccc1O
Potency [2]: 2.51 µM (active) and 8.91 µM (active)

CCCCCN=C(N)N/N=C/c1c[nH]c2ccc(OC)cc12
Potency [2]: 22.4 µM (active)

COc1ccc(CCN2CCC(Nc3nc4ccccc4n3Cc3ccc(F)cc3)CC2)cc1
Potency [2]: 10 µM (active)

O=C(O)/C=C/c1ccc(Cn2ccnc2)cc1
Potency [2]: inactive

NC1(c2ccc(-c3nc4ccn5c(=O)[nH]nc5c4cc3-c3ccccc3)cc2)CCC1
Potency [2]: 8.91 µM (active)

CC(C)(C)C(=O)C(Oc1ccc(Cl)cc1)n1ccnc1 (centres undefined)
Potency [2]: 20 µM (active)

C[C@@H](O)[C@H](N)C(=O)O
activity change, negative = inhibition [2]: 0.235% [at 27.1 µM]

CC1=C(CC(=O)O)c2cc(F)ccc2/C1=C\c1ccc(S(C)=O)cc1 (centres undefined)
Potency [2]: inactive

NC(CSCC(=O)O)C(=O)O (centres undefined)
activity change, negative = inhibition [2]: 0.853%

C=CCc1ccccc1OCC(O)CNC(C)C (centres undefined)
activity change, negative = inhibition [2]: -22.8%

C[N+]12CCC(CC1)C(OC(=O)C(O)(c1ccccc1)c1ccccc1)C2 (centres undefined)
Potency [2]: inactive

NC(N)=NCCC[C@H](N)C(=O)O
outcome [2]: inactive [at 5.25 µM]

COc1ccc(-c2nc3ccc(C4=NNC(=O)CC4C)cc3[nH]2)cc1 (centres undefined)
activity change, negative = inhibition [2]: -33%

CC[C@H]1CN2CCc3cc(OC)c(OC)cc3[C@@H]2C[C@@H]1C[C@H]1NCCc2cc(OC)c(OC)cc21
Potency [2]: 1.26 µM (active)

COc1ccc(CN(CCN(C)C)c2ncccn2)cc1
activity change, negative = inhibition [2]: -19.5%

CCCCc1ccc2nc(NC(=O)OC)[nH]c2c1
activity change, negative = inhibition [2]: -63.3%

CN(C)c1ccc(C(=C2C=CC(=[N+](C)C)C=C2)c2ccccc2)cc1
Potency [2]: 4.47 µM (active)

CCC(=O)c1ccc(O)cc1
Potency [2]: inactive

O=C(Oc1cccc2cccnc12)c1ccccc1
Potency [2]: 8.91 µM (active)

CSc1ccc(C(=O)c2[nH]c(=O)[nH]c2C)cc1
Potency [2]: inactive

Clc1ccc(C(Cn2ccnc2)OCc2c(Cl)cccc2Cl)c(Cl)c1 (centres undefined)
Potency [2]: 31.6 µM (active)

N[C@@H](Cc1c[nH]c2ccc(O)cc12)C(=O)O
Potency [2]: inactive

CC(C)C(=O)Nc1cccc(C2CN3CCSC3=N2)c1 (centres undefined)
activity change, negative = inhibition [2]: -6.4%

NC(N)=N/N=C/c1c(Cl)cccc1Cl
activity change, negative = inhibition [2]: -25.8%

CCCCCCCCCCCCCCCCCCNC(=O)OC1CCN(C(=O)OC[C@H](COC(=O)N(Cc2cccc[n+]2CC)C(=O)c2ccccc2OC)OC)CC1
Potency [2]: 10 µM (active)

CCCCN(CCN(CCCC)C(=O)N1CCOCC1)C(=O)N1CCOCC1
Potency [2]: inactive

[O-][n+]1ccccc1SSc1cccc[n+]1[O-]
activity change, negative = inhibition [2]: -95.2% [at 27.1 µM]

NC(=O)Cc1cccc(C(=O)c2ccccc2)c1N
Potency [2]: inactive

Cc1cc(C2CCCCC2)n(O)c(=O)c1
Potency [2]: 17.8 µM (active)

O=C(NOCC1CC1)c1ccc(F)c(F)c1Nc1ccc(I)cc1Cl
Potency [2]: 31.6 µM (active)

— PubChem BioAssay (NCATS)
